The source of these data is PubChem BioAssay (NCATS).

The subject of assay [1] is CRL-7250. The assay is described as follows: Cytotoxic Profiling of Annotated Libraries Using Quantitative High-Throughput Screening (AID 1296008). For max response: % is set by controls: 0 for no effect and ±100 for the full control effect. Note: potency is the fitted concentration of half-maximal effect. The settings on record: Five cell lines viability, CellTiter-Glo ATP luminescence, 48-72 h; max response: stronger effect = lower value. In outline: (§1)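 Cytotoxicity was measured as CellTiter-Glo ATP luminescence, read after 10 min at room temperature. Compound treatment of the cells lasted 48 or 72 hr at 37 degrees Celsius in a qHTS format.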
Background: In ATP-based viability assays light output follows the ATP content of the culture.

Another assay concerns HEK293. Described as above. The settings on record: Five cell lines viability, CellTiter-Glo ATP luminescence, 48-72 h; max response: stronger effect = lower value. The essentials:
as §1

Assay [2] concerns HaCat. The description is as above. The settings on record: Five cell lines viability, CellTiter-Glo ATP luminescence, 48-72 h; max response: stronger effect = lower value. In outline: as §1
Another assay has as its system KB-3-1. The assay is described as above. To be noted: Five cell lines viability, CellTiter-Glo ATP luminescence, 48-72 h; max response: stronger effect = lower value. The essentials: as §1
The next assay deals with NIH3T3. Described as above. To be noted: Five cell lines viability, CellTiter-Glo ATP luminescence, 48-72 h; max response: stronger effect = lower value. In outline:
as §1

In assay [3] the test system is HACAT. As to the kind of experiment: qHTS assay to identify novel small-molecules to repurpose for Merkel cell carcinoma treatment (AID 1296009). The settings on record: MCC and control cell lines, CellTiter-Glo viability, 72 h. The essentials:
(§2)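 72 hr, 37 degree celsius; NPC 8-pt / MIPE 11-pt dose response; compound pinned in DMSO; CellTiter-Glo, 10 min RT, luminescence; normalized to no-cell and DMSO controls.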
Background: In qHTS, concentration-response curves come from the screen itself.

The subject of a further assay is MCC-13. The assay is described as above. The settings on record: MCC and control cell lines, CellTiter-Glo viability, 72 h; series mostly up to 46 µM. The essentials: as §2
Another assay deals with W2. The assay is described as follows: qHTS profiling for inhibitors of Plasmodium falciparum proliferation (AID 504749). Note: potency is the fitted concentration of half-maximal effect. To be noted: P. falciparum in erythrocytes, SYBR Green DNA, 72 h; series mostly up to 28.7 µM. In outline:
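Infected RBCs, 0.3% parasitemia/2.5% Hct final; cpd 72 h, 37 C, 5% CO2; lysis buffer with saponin/triton/SYBR Green I, o/n RT dark; FI 485/535; norm. to artemisinin (0.29 uM) and DMSO.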

In assay [4] the test system is CRL-7250. The assay is described as follows: qHTS assay to identify novel small-molecules to repurpose for Merkel cell carcinoma treatment (AID 1296009). To be noted: MCC and control cell lines, CellTiter-Glo viability, 72 h; at 44.8 µM (top of the series) unless noted. The essentials:
as §2

A further assay concerns HEK293T. The description is as above. The settings on record: MCC and control cell lines, CellTiter-Glo viability, 72 h; at 44.8 µM (top of the series) unless noted. In outline: as §2
[5] abbreviates: at 44.8 µM (top of the series) unless noted.

Values joined by “and” are separate entries in the source; they are usually repeats but may differ in a detail not shown here. Equal entries are not always repeated. Inconclusive results are not listed. A structure can be active in one record and inactive in another. A number with no mark means an inactive call. Active and inactive are the calls of the source. Calls come from the whole dose curve; as a rule, active = well fitted inhibition curve with a large enough effect; inconclusive = small, poorly fitted or top-dose-only effect; inactive = flat fitted curve, though single readings scatter.
Note: nearly all actives have a fitted effect of over 60% in size.

Consider `CN1CCC(O)(c2ccc(F)cc2)C(C(=O)c2ccc(F)cc2)C1` (configuration not stated), for which the max response is -1.09% in the assay with CRL-7250 [1], 3.5% in the assay on HEK293, 8.12% with KB-3-1 and 2.95% with NIH3T3. The result in the assay on HaCat [2], in the assay on HACAT [3] (setting [5]) and in the assay with MCC-13 was inactive.

Consider `CC(C)(C)NCC(O)c1cc(Cl)c(N)c(C(F)(F)F)c1` (configuration not stated), for which the Potency with W2 is 5.36 µM (active). In addition, the result in the assay on CRL-7250 [1], in the assay on HEK293, in the assay with NIH3T3, in the assay on CRL-7250 [4], in the assay on HEK293T and in the assay with MCC-13 was inactive. Also, the max response in the assay with HaCat [2] was -13.5%; with KB-3-1 it was 5.51%.

As for `C=CCN1C[C@H](C)N([C@H](c2ccc(C(=O)N(CC)CC)cc2)c2cccc(OC)c2)C[C@H]1C`, the Potency with W2 is 15.1 µM (active). Also, the max response is 0.0318% in the assay on CRL-7250 [1]; -3.98% and -24.1% with HEK293; 2.69% in the assay with KB-3-1; -0.106% and 4.66% in the assay on NIH3T3. Also, the compound was classed as inactive with CRL-7250 [1], in the assay with HaCat [2], with KB-3-1, in the assay with CRL-7250 [4], with HACAT [3] (at 9.27 µM (top of the series)) and in the assay with HACAT [3] (at 44.8 µM (top of the series)). In addition, the compound was classed as inactive in the assay on MCC-13.

On to `O=C(N/N=C/c1ccc([N+](=O)[O-])o1)c1cc([N+](=O)[O-])cc([N+](=O)[O-])c1O`, for which the max response with CRL-7250 [1] was -3.2%; with HEK293, 1.49%; in the assay on KB-3-1 it was 15.7%; in the assay on NIH3T3, 1.92%. The result in the assay on HaCat [2], in the assay with HACAT [3] (setting [5]) and with MCC-13 was inactive.

For the compound `CCN(CCO)CCn1c(Cc2ccccc2)nc2c1c(=O)n(C)c(=O)n2C`, the max response in the assay on CRL-7250 [1] is -2.16%; with HEK293, -6.17%; in the assay on KB-3-1, -17.3%; in the assay on NIH3T3, -7.24%. Further, the call in the assay on HaCat [2], in the assay with HACAT [3] (setting [5]) and with MCC-13 was inactive.

With `NC(=O)c1cc([N+](=O)[O-])cc([N+](=O)[O-])c1`, the compound was classed as inactive in the assay with CRL-7250 [1], in the assay on CRL-7250 [4] and with MCC-13. Moreover, the max response in the assay on HEK293 was -2.7%; with HaCat [2], 3.87%; with KB-3-1 it was -1.64%; with NIH3T3 it was 4.48%.

`Nc1ccccc1`: the max response with CRL-7250 [1] was -1.03%; in the assay with KB-3-1, -12%; in the assay on NIH3T3 it was -0.773%. Further, the call in the assay with HEK293, with HaCat [2], in the assay with HACAT [3] (setting [5]), with HEK293T and with MCC-13 was inactive.

As for `CC(C)N(CCC(C(N)=O)(c1ccccc1)c1ccccn1)C(C)C` (configuration not stated), the max response is -4.51% in the assay on CRL-7250 [1]; -72.3% in the assay with HEK293; -27.6% in the assay on HaCat [2]; -6.29% and -10.8% in the assay with KB-3-1; -23.6% and -1.68% with NIH3T3. Besides, the outcome in the assay with CRL-7250 [1], in the assay on HaCat [2], in the assay on CRL-7250 [4], with HACAT [3] (setting [5]) and with MCC-13 was inactive.

`CCN[C@@H](C)Cc1cccc(C(F)(F)F)c1`: the max response in the assay with CRL-7250 [1] is -0.0811%; in the assay on HEK293, 3.69%; in the assay with KB-3-1, -9.47%; in the assay on NIH3T3, 2.4%. Further, the outcome with HaCat [2], in the assay on HACAT [3] (setting [5]) and in the assay on MCC-13 was inactive.

Take `CCCCCCCCCC(=O)O[C@H]1CC[C@H]2[C@@H]3CCC4=CC(=O)CC[C@@H]4[C@H]3CC[C@]12C`: the compound was called inactive with CRL-7250 [1], in the assay with CRL-7250 [4] and in the assay with MCC-13. The max response in the assay with HEK293 is -2.03%; in the assay on HaCat [2], 4.55%; with KB-3-1, -10.4%; in the assay with NIH3T3 it was -3.4%.

In the case of `CNCC(=O)c1ccc(O)c(O)c1`, the max response with CRL-7250 [1] was 0.325%; in the assay with HEK293, 3.33%; with KB-3-1, -7.67%; with NIH3T3, -2.19%. In addition, the result in the assay with HaCat [2], in the assay on HACAT [3] (setting [5]) and in the assay on MCC-13 was inactive.

Turning to `C[C@]12CC[C@@H]3c4ccc(OC(=O)N(CCCl)CCCl)cc4CC[C@H]3[C@@H]1CC[C@@H]2OP(=O)(O)O`, the Potency with CRL-7250 [1] was 10.5 µM (active). For the same compound, the outcome in the assay on CRL-7250 [1], with HaCat [2], in the assay on KB-3-1, in the assay with CRL-7250 [4], with HACAT [3] (setting [5]) and in the assay with MCC-13 was inactive. Further, the max response is -12.2% in the assay with HEK293, 4.84% in the assay on HaCat [2], -0.529% with KB-3-1 and 2.9% in the assay on NIH3T3.

Regarding `COc1cc(OC)c(OC)cc1C=O`, the max response with CRL-7250 [1] is -7.23% and -7.54%; in the assay on HEK293, -6.96%; with HaCat [2], -4.25%; in the assay on KB-3-1 it was -7.6% and -8.54%; with NIH3T3 it was 2.47% and 4.91%. The compound was called inactive in the assay with HEK293, in the assay on HaCat [2], with HACAT [3] (setting [5]) and in the assay with MCC-13. In the assay with HEK293T, the outcome is “inactive [at 92 µM]”.

Consider `c1ccc(CN2CCNCC2)cc1`, for which the max response with CRL-7250 [1] is 3.96%; with HEK293, -21.3%; in the assay on KB-3-1, -8.52%; in the assay with NIH3T3, -5.38%. The outcome in the assay on HaCat [2] and in the assay on MCC-13 was inactive. For the same compound, the outcome with HACAT [3] (setting [5]) is “inactive [at 155 µM]”.

For the compound `CC(NC(C)(C)C)C(=O)c1cccc(Cl)c1` (configuration not stated), the max response is -10.7% with CRL-7250 [1]; -3.26% and -3.1% in the assay on HEK293; -7.82% with HaCat [2]; -3.99% and 2.03% and 8.68% with KB-3-1; -22.3% and 1.31% in the assay on NIH3T3. For the same compound, the result in the assay on CRL-7250 [1], in the assay with HEK293, in the assay on HaCat [2], in the assay on NIH3T3, in the assay with CRL-7250 [4] and in the assay on HACAT [3] (setting [5]) was inactive. Moreover, the call in the assay with HEK293T and in the assay with MCC-13 was inactive.

Consider `O=C1c2ccccc2C(=O)C1C(=O)C(c1ccccc1)c1ccccc1`, for which the max response in the assay with CRL-7250 [1] was 3.94%; in the assay on KB-3-1, -7.07%; with NIH3T3 it was -11%. The compound was classed as inactive in the assay with HEK293, in the assay with HaCat [2], in the assay on HACAT [3] (setting [5]), in the assay with HEK293T and in the assay with MCC-13.
